Assay outcomes from PubChem BioAssay.
A selection: hits, their analogues and other compounds. The true share with any hit is near 1.4%.
KCNH2 3.1 block: qHTS for Inhibitors of KCHN2 3.1: Mutant qHTS | U2OS KCNH2 3.1, thallium flux FluxOr; hits give low values | activity change, % (tested at about 1.8 µM) | AID 720553, 2013 | Potassium voltage-gated channel subfamily H member 2, brain isoform KCNH2 3.1 (human) | 340,000 tested, 0.95% active;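 active = maximum activity change below -70%; inconclusive = maximum activity change from -70% to -50%; inactive = maximum activity change above -50%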;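 note: thallium influx rate constant from kinetic fluorescence after stimulation buffer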
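Steps: virus added to U2OS suspension (4 h, RT, dark); medium with 10% FBS added, cells plated, 37 C overnight; FluxOr/Red40 loading buffer 45 min RT; stimulation buffer, 2 min kinetic read; rate constant normalized.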
MmCpn inh: Inhibitors of TCP-1 ring complex (TRiC) of Methanococcus maripaludis (MmCpn): qHTS; Potency, µM (series often up to 76.9 µM), hits mostly inhibitors; 330,000 tested, 0.031% active; purified Mm-Cpn ATPase, ADP Transcreener TR-FRET; Chaperonin Mm-Cpn (Methanococcus maripaludis); note: nearly all actives have a fitted effect of over 80% in size
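ATPase read-out: TR-FRET ADP immunoassay (anti-ADP Eu cryptate vs ADP-d2), ex 320 nm, em 590/665 nm; signal drops as ADP forms. Enzyme 25 nM, ATP 10 uM, 30 min at 37°C after 10 min compound preincubation.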
hERG WT inh: qHTS for Inhibitors of KCHN2 3.1: Wildtype qHTS. activity change, % at 1.84 µM. 340,000 tested, 0.37% active. U2OS, BacMam KCNH2, thallium flux FluxOr; hits give low values. AID 720551, 2013;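 active = maximum activity change below -70%; inconclusive = maximum activity change between -70% and -50%; inactive = maximum activity change above -50%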
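U2OS cells were transduced with wild-type KCNH2 virus (2.03 x 10^8 / mL) for 4 h at room temperature, then cultured overnight at 37 C. Thallium flux was read with FluxOr dye. Rate constants were normalized to DMSO controls.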
uPA surface inh: qHTS for Inhibitors of Cell Surface uPA Generation; cell surface uPA generation assay, qHTS; Potency, µM (top dose mostly 38.3 µM), most hits filed as inhibitors; 330,000 tested, 0.31% active; AID 540303, 2011; active = well fitted inhibition curve with a large enough effect; inconclusive = small, poorly fitted or top-dose-only effect; inactive = no such curve, though single readings can be large or run the other way; tested in mouse RAW 264.7 cells; note: nearly all actives have a fitted effect of over 55% in size
p53 reactivator: qHTS assay for re-activators of p53 using a Luc reporter; H1299 p53-A138V BP100-luciferase reporter, luminescence, 24 h; 320,000 tested, 0.063% active; Potency, µM (series often up to 92.2 µM), actives largely listed as activators; note: nearly all actives have a fitted effect of over 45% in size
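p53-null H1299 cells stably carrying temperature-sensitive p53-A138V and a BP100-luciferase reporter were pinned with compounds (4-point, 1:5 series) and held 24 hrs at 37 deg C. Luminescence was read 10 min after detection reagent.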
ASM inhibitor: Inhibitors of Secretory Acid Sphingomyelinase (S-ASM): qHTS | placental ASM, HMU-PC fluorogenic substrate, 60 min | AID 504937, 2011 | Potency, µM (top dose mostly 57.5 µM), usual class: inhibitors | 340,000 tested, 0.006% active | Sphingomyelin phosphodiesterase (Homo sapiens), P17405
Target sequence (P17405 47-631 limits assumed): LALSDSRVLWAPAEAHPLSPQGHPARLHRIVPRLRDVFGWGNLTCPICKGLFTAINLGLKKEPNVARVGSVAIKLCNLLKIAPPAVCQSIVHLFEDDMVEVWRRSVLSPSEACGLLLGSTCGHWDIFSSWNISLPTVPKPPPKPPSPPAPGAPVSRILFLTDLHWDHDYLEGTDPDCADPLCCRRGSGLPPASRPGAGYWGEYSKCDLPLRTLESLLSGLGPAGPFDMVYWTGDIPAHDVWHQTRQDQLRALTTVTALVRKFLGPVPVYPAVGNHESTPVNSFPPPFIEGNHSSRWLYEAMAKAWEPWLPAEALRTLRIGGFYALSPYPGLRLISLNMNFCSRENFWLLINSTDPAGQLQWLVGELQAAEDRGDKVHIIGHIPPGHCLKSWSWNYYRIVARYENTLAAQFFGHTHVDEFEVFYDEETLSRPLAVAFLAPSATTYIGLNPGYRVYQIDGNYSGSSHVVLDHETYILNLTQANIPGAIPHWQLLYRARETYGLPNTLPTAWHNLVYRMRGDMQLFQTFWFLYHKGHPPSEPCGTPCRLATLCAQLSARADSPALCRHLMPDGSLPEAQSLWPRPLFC
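HMU-PC0 cleavage (9 uM final) by human placental ASM, 60 min at 37 °C following 10 min compound exposure at RT; stopped at pH 10, fluorescence Ex 386/Em 447 nm.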
Hits are given with their value; 0 = inactive; ? = inconclusive; - = no result given; ! = a repeat was not active; [ ] = dose if it differs, or a comment. Unless noted, calls come from the whole dose curve; as a rule, active = well fitted curve in the direction sought with a large enough effect; inconclusive = small, poorly fitted or top-dose-only effect, or another doubt; inactive = no such curve, though single readings can be large; an effect the other way counts as inactive or inconclusive.

SMILES	KCNH2 3.1 block	MmCpn inh	hERG WT inh	uPA surface inh	p53 reactivator	ASM inhibitor
CC(C)[C@@H](CO)NC(=O)c1ccc2c3n(nc2c1)-c1ccccc1CO3	0	0	0	1.3µM	0	0
CC(=O)N1CCCc2cc(S(=O)(=O)CCC(=O)N3CCN(c4cccc(C)c4)C(C)C3)ccc21 (stereo not given)	-93	0	0	0	0	0
COC(=O)c1sc(S(=O)(=O)N2CCC(C)CC2)c(C(=O)OC)c1C	0	0	0	0	0	0
COc1ccc(NS(=O)(=O)c2cc(NS(=O)(=O)c3cccs3)ccc2C)cc1	0	0	0	0	0	0
Cc1ccc(Nc2n[nH]c(C)c2[N+](=O)[O-])cc1C	0	0	0	0	22µM	0
Cc1ccc(S(=O)(=O)N2CCN(C(=O)c3cc(C4CC4)nn3-c3ccccc3)CC2)cc1	0	-	0	-	-	-
O=C(CSc1nnc(-c2ccccn2)n1-c1ccc(Cl)cc1)Nc1ccc2c(c1)OCO2	-73	0	0	-	0	0
c1ccc(COc2ncnc3c2ncn3CCCNC2CCN(Cc3ccccc3)CC2)cc1	0	-	0	-	-	-
CC(=O)N1c2ccccc2N(Cc2ccc(C)cc2C)C(=O)C1(C)C	0	0	0	7.1µM	0	0
CC(C)C(=O)Nc1c2c(nn1-c1ccc(F)cc1)CS(=O)(=O)C2	-109	0	0	0	0	0
CCOC(=O)CNC(c1ccccc1)c1cc(Br)ccc1NC(=O)CCN1CCOCC1 (stereo not given)	0	0	-	13µM	0	0
C[C@@H]1CN([C@H](C)CO)C(=O)c2cc(C#C[C@@H](C)O)cnc2O[C@H]1CN(C)C(=O)c1ccc(F)cc1	0	-	0	-	-	-
CCOc1ccc(NC(=O)c2c(NC(=O)CNCCN3CCOCC3)sc3c2CCC3)cc1	0	0	0	0	0	0
CO/N=C/c1ccc(N2CCCC2)c([N+](=O)[O-])c1	0	0	0	0	0	0
CCOn1c(=O)c(-c2ccc(C)cc2)[n+]([O-])c2ccccc21	-84	0	0	0	0	0
CCCc1cc(=O)oc2cc(C)cc(OCC(=O)NCCCN3CCOCC3)c12	0	0	0	0	0	0
N#CCCCC#Cc1ccc2c(c1)COc1c3ccccc3nn1-2	-	0	-	10µM	0	0
CCOC(=O)N1CCC(Nc2cccc(SC)c2)CC1	-71	0	0	0	0	0
Cc1ccc(N/C(N)=N/c2nc3c(c(=O)[nH]2)CCCC3)c(C)c1	0	0	0	0	0	0
Cc1ccc(NC(=O)CN(C)C(=O)CSc2ccccc2F)cc1	0	0	0	0	0	0
Cc1cccc(N2CCN(C(=O)CCS(=O)(=O)c3ccc(Br)cc3)CC2C)c1 (stereo not given)	0	0	0	0	0	0
COc1ccc(CC2=C(O)c3ccccc3C(=O)C2=O)cc1	0	0	0	0	-	0
O=C1C(=O)c2ccccc2C(O)=C1CCCCl	0	0	0	11µM	0	0
CCOC(=O)C1(CCc2ccccc2)CCN(Cc2ccc(C(=O)OC)cc2)CC1	-114	0	-108	0	0	0
COc1ccc2[nH]c(-c3ccc(C)cc3)cc(=O)c2c1	0	0	0	2.8µM	?	0
CCOc1ccc(CCNC(=O)COC(=O)c2[nH]c(C)c(C(C)=O)c2C)cc1OCC	0	-	0	-	-	-
